Laboratory results as given in PubChem BioAssay (Tox21).
“And” between values parts separate entries of the source, which are not always exact repeats. Equal entries are not always repeated. Inconclusive results are not listed. The source made the active and inactive calls. Unless noted, the call rests on the fitted dose curve; in most records, active means well fitted curve in the direction sought with a large enough effect in the repeat runs; inconclusive means weak or mixed curves; inactive means no such curve, though single readings can be large; an effect the other way counts as inactive or inconclusive.

Columns and labels:
[1] = qHTS assay to identify small molecule phospholipidosis (PLD) inducers (AID 1259344; active means well fitted curve in the direction sought with a large enough effect; an effect the other way counts as inactive or inconclusive)
Method in brief: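 Fluorescent phospholipid staining (LipidTOX Red) measured by automated microscopy in fixed HepG2 cells after 24 h treatment; nuclei counterstained with Hoechst 33342; amiodarone as reference inducer.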

[2] = qHTS assay to identify small molecule HDAC inhibitors (AID 1259364);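 further: wild-type HCT-116 cells with endogenous class I/II HDAC activity; top concentration of the series differs between compounds; nearly all actives have a fitted effect of over 45% in size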
Method in brief: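 Relative class I and II HDAC activity is taken from the luminogenic signal in HCT-116 cells, with compound exposure 2 hr and reagent development 30 min at room temperature.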

[3] = qHTS assay to identify small molecule agonists of the sonic hedgehog signaling (Shh) pathway - cell viability counter screen (AID 1259366); further: nearly all actives have a fitted effect of over 50% in size; further: potency means the concentration at half of the fitted maximal effect
Method in brief: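 NIH/3T3-derived Gli1-Luc reporter cells, 2,000 per well, received compound after 4 h and were treated about 23 h at 37C. Viability measured in the same wells by CellTiter-Fluor fluorescence after 1 h.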

[4] = qHTS assay to identify small molecule antagonists of the sonic hedgehog signaling (Shh) pathway - cell viability counter screen (AID 1259367); further: nearly all actives have a fitted effect of over 55% in size; further: potency means the concentration at half of the fitted maximal effect
Method in brief: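 Using CellTiter-Fluor, viability of Gli1-Luc reporter 3T3 cells is read by fluorescence in the wells used for the Shh luciferase assay. Treatment lasts 23 hr with conditioned medium, then reagent 1 hr at 37C.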

[5] = qHTS assay to identify small molecule agonists of the sonic hedgehog signaling (Shh) pathway (AID 1259368; calls by dose curve;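 further: NIH/3T3-derived 3T3Gli1-Luc cells carrying a stable Gli1-driven firefly luciferase reporter; series mostly up to about 92 µM; nearly all actives have a fitted effect of over 15% in size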)
Method in brief: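 Mouse fibroblast (NIH/3T3) reporter cells with stably integrated Gli1-Luc were treated 24 hr with compound; firefly luciferase luminescence served as the read-out.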

[6] = qHTS assay to identify small molecule antagonists of the sonic hedgehog signaling (Shh) pathway (AID 1259369; calls by dose curve; further: nearly all actives have a fitted effect of over 45% in size; further: potency means the concentration at half of the fitted maximal effect)
Method in brief: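 Conditioned medium drives Shh signalling in 3T3Gli1-Luc cells; compounds in DMSO co-applied, 24hr at 37 C, then luciferase luminescence.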

[7] = qHTS assay to identify small molecule agonists of the estrogen receptor beta (ER-beta) signaling pathway - cell viability counter screen (AID 1259380); further: nearly all actives have a fitted effect of over 30% in size; further: potency means the concentration at half of the fitted maximal effect
Method in brief: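 Cells used were ER-beta-UAS-bla HEK293T in medium with 2% charcoal-stripped FBS. They were treated for 16 hr at 37C. Viability came from CellTiter-Glo luminescence.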

[8] = qHTS assay to identify small molecule antagonists of the estrogen receptor beta (ER-beta) signaling pathway - cell viability counter screen (AID 1259382); further: nearly all actives have a fitted effect of over 55% in size; further: potency means the concentration at half of the fitted maximal effect
Method in brief: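 Agonist-stimulated (1nM E2) ER-beta-UAS-bla HEK293T cells are incubated with library compounds for 16 hr at 37C. Cell viability is then assessed in the reporter-assay wells by adding CellTiter-Glo and reading luminescence after 30 min.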

[9] = qHTS assay to identify small molecule agonists of the estrogen receptor alpha (ER-alpha) signaling pathway in the presence of an antagonist - cell viability counter screen (AID 1259386);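 further: cells exposed to compounds for 22 h at 37 °C before the viability read; nearly all actives have a fitted effect of over 30% in size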; further: potency means the concentration at half of the fitted maximal effect
Method in brief: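 ICI-182,780 at 10.0nM final accompanies the compound titration (15 concentrations, 22hr, 37C) on VM7Luc4E2 cells. The CellTiter-Fluor fluorescence readout runs in the same wells as the luciferase assay.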

[10] = molecular target: Estrogen receptor (Homo sapiens) (UniProt P03372); assay: qHTS assay to identify small molecule antagonists of the estrogen receptor alpha (ER-alpha) signaling pathway using the BG1 cell line in the presence of 0.1 nM 17-beta-estradiol (AID 1259244); further: nearly all actives have a fitted effect of over 50% in size; further: potency means the concentration at half of the fitted maximal effect
Method in brief: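 VM7Luc4E2; 4xERE-luciferase; 0.1 nM E2 final; 22 h co-incubation, 37C; ONE-Glo luminescence after 30 min at room temperature.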

[11] = molecular target: Estrogen receptor beta (Homo sapiens) (UniProt Q92731); assay: qHTS assay to identify small molecule agonists of the estrogen receptor beta (ER-beta) signaling pathway (AID 1259377; active means well fitted activation curve with a large enough effect in the signal ratio in the repeat runs, not every such curve was filed as active; the % refers to the signal ratio)
Method in brief: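 ER-beta-UAS-bla HEK293T cells in medium with 2% charcoal-stripped FBS were exposed to compounds for 16 h at 37C. Beta-lactamase reporter activity was read as fluorescence after 2 h with LiveBLAzer B/G FRET substrate at room temperature.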

[12] = molecular target: Estrogen receptor beta (Homo sapiens) (UniProt Q92731); assay: qHTS assay to identify small molecule antagonists of the estrogen receptor beta (ER-beta) signaling pathway (AID 1259378; active means well fitted inhibition curve with a large enough effect in the signal ratio in the repeat runs, not every such curve was filed as active; the % refers to the signal ratio; further: potency means the concentration at half of the fitted maximal effect)
Method in brief: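 Antagonist mode: compounds added to beta-lactamase reporter HEK293T ER-beta-UAS cells stimulated with E2 (1nM final), 16 hr at 37C. LiveBLAzer B/G FRET substrate, 2 hours room temperature, fluorescence read-out.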

[13] = qHTS assay to identify small molecule agonists of the androgen receptor (AR) signaling pathway in the presence of an antagonist - cell viability counter screen (AID 1259379); further: nearly all actives have a fitted effect of over 25% in size; further: potency means the concentration at half of the fitted maximal effect
Method in brief: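 A CellTiter-Fluor read-out measured viability of MDA-kb2 reporter cells (MMTV promoter with AR and GR response elements). Treatment: nilutamide 3.0uM final with compounds at 15 concentrations, 16 hr, 37C, 0% CO2.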

[14] = molecular target: Estrogen receptor (Homo sapiens) (UniProt P03372); assay: qHTS assay to identify small molecule agonists of the estrogen receptor alpha (ER-alpha) signaling pathway in the presence of an antagonist (AID 1259383; calls by dose curve; further: top concentration of the series differs between compounds; nearly all actives have a fitted effect of over 15% in size)
Method in brief: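 Using VM7Luc4E2 cells seeded 24hr before treatment, antagonist ICI-182,780 (10.0nM final) was added, followed by compounds at 15 concentrations. Plates incubated 22hr; ONE-Glo luminescence quantified reporter activity.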

[15] = qHTS assay to identify small molecule agonists or antagonists of the thyroid stimulating hormone receptor (TSHR) signaling pathway - wild type cell line counter screen (AID 1259384; calls by dose curve)
Method in brief: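 Counter screen in untransfected Hek293: compounds (15-point titration, triplicate) plus phosphodiesterase inhibitor Ro20-1724 added after 18 h plating; 30 min RT. Intracellular cAMP via competitive d2/cryptate immunoassay, 1 h incubation.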

[16] = molecular target: Thyrotropin receptor (Homo sapiens) (UniProt P16473); assay: qHTS assay to identify small molecule antagonists of the thyroid stimulating hormone receptor (TSHR) signaling pathway (AID 1259385; calls by dose curve; further: nearly all actives have a fitted effect of over 20% in size)
Method in brief: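 Antagonist mode: compound-treated TSHR-expressing HEK293 cells were stimulated with 1.5 ng/mL TSH (final) in presence of Ro20-1724 for 30 min at RT. HTRF cAMP detection after 1 h; each compound tested at 15 concentrations, triplicate.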

[17] = molecular target: Progesterone receptor (Homo sapiens) (UniProt P06401); assay: qHTS assay to identify small molecule agonists of the progesterone receptor (PR) signaling pathway (AID 1346784; calls by dose curve; further: nearly all actives have a fitted effect of over 30% in size)
Method in brief: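 PR-UAS-bla HEK 293T cells (beta-lactamase reporter under UAS) in 2% charcoal-stripped FBS, dosed with 23 nL compound after 6 hr, incubated 16hr at 37C. LiveBLAzer B/G FRET substrate added, fluorescence read after 2 hours.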

[18] = molecular target: Androgen receptor (Homo sapiens) (UniProt P10275); assay: qHTS assay to identify small molecule agonists of the androgen receptor (AR) signaling pathway in the presence of an antagonist (AID 1259381; calls by dose curve; further: nearly all actives have a fitted effect of over 15% in size)
Method in brief: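 Using human MDA-kb2 cells with an MMTV promoter–luciferase construct (AR and GR response elements), agonist activity is scored under 3.0uM nilutamide (final) co-treatment; 16hr incubation, 37C, luminescence readout via ONE-Glo.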

[19] = qHTS assay to identify small molecule HDAC inhibitors - cell viability counter screen (AID 1259365); further: series mostly up to about 92 µM; nearly all actives have a fitted effect of over 50% in size
Method in brief: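 Wild-type HCT-116 cells, 1,500/well, cultured overnight, then compound-treated 2 h at 37 C. Viability measured as ATP luminescence with CellTiter-Glo after 30 min at room temperature.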

Measured: Potency

Chain of Thyrotropin receptor (Homo sapiens) (P16473 whole entry, looked up): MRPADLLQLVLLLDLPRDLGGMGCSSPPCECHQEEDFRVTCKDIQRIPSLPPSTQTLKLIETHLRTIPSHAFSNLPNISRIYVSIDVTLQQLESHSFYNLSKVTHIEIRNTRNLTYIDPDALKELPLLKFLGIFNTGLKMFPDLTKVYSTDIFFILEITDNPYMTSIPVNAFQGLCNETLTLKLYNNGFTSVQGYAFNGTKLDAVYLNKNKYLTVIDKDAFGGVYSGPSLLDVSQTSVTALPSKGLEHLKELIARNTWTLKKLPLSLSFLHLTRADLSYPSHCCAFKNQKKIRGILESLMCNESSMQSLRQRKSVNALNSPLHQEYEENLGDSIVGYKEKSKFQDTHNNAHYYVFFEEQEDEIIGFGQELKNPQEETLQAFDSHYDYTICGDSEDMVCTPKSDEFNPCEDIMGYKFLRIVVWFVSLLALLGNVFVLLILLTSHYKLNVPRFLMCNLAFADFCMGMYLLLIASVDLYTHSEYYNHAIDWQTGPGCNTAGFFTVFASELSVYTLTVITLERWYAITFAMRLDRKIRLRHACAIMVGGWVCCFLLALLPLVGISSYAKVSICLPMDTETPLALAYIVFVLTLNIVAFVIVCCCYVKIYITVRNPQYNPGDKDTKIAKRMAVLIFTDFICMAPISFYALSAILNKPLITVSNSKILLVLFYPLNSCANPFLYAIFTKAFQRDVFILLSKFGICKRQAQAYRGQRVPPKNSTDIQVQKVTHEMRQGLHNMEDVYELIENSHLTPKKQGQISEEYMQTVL
Chain of Estrogen receptor (Homo sapiens) (P03372 whole entry, looked up): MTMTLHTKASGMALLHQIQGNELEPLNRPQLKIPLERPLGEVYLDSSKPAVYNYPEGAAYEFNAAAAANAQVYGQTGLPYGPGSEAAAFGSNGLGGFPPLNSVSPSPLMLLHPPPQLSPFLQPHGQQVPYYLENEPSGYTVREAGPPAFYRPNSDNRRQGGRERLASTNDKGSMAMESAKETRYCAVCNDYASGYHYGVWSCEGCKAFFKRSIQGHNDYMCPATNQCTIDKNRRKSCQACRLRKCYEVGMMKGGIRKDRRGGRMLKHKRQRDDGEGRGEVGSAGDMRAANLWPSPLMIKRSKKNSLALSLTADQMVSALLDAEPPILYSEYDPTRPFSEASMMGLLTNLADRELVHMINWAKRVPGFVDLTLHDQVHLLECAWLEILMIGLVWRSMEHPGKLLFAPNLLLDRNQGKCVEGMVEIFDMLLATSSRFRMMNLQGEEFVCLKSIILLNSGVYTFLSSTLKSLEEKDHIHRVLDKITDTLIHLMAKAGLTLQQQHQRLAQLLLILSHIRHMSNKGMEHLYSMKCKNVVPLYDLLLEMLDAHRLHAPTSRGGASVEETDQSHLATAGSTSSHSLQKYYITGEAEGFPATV
Chain of Estrogen receptor beta (Homo sapiens) (Q92731 whole entry, looked up): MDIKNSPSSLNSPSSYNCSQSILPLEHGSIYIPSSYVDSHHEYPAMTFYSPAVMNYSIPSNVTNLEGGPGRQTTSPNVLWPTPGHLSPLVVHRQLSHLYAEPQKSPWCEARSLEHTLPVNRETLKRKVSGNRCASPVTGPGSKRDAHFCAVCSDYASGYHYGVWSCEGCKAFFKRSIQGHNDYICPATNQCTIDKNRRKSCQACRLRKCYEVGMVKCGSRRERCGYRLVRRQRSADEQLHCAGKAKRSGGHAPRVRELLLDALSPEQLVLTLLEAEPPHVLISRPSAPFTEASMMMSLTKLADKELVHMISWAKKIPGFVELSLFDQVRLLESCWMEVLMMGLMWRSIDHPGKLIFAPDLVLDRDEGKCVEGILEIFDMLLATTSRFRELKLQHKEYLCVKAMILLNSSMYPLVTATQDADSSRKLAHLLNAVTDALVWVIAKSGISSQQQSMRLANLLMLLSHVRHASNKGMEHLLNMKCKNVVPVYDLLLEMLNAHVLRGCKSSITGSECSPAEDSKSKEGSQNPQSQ
Chain of Progesterone receptor (Homo sapiens) (P06401 whole entry, looked up): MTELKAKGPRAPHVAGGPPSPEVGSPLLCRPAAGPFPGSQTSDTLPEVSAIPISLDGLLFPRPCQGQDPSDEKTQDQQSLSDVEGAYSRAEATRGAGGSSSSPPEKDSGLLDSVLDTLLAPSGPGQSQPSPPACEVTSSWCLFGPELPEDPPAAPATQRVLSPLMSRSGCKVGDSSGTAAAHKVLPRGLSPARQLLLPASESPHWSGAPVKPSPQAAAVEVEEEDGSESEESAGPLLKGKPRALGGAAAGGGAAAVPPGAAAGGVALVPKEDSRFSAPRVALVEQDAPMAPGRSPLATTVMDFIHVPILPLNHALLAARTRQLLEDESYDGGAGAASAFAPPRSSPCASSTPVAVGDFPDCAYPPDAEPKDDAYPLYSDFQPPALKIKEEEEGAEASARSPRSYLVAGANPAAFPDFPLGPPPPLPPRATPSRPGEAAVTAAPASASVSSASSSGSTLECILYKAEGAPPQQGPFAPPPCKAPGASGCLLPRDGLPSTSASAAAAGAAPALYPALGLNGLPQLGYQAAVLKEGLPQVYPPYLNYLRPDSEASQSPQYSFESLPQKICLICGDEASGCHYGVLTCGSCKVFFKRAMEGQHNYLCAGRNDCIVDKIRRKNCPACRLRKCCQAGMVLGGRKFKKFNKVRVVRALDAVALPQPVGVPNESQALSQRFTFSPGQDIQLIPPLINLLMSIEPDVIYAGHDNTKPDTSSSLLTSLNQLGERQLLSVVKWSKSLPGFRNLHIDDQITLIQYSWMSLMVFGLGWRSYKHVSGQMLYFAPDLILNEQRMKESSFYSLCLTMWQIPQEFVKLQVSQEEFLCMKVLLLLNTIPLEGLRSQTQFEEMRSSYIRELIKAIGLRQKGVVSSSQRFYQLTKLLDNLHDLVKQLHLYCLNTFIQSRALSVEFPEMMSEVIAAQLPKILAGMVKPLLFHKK
Chain of Androgen receptor (Homo sapiens) (P10275 whole entry, looked up): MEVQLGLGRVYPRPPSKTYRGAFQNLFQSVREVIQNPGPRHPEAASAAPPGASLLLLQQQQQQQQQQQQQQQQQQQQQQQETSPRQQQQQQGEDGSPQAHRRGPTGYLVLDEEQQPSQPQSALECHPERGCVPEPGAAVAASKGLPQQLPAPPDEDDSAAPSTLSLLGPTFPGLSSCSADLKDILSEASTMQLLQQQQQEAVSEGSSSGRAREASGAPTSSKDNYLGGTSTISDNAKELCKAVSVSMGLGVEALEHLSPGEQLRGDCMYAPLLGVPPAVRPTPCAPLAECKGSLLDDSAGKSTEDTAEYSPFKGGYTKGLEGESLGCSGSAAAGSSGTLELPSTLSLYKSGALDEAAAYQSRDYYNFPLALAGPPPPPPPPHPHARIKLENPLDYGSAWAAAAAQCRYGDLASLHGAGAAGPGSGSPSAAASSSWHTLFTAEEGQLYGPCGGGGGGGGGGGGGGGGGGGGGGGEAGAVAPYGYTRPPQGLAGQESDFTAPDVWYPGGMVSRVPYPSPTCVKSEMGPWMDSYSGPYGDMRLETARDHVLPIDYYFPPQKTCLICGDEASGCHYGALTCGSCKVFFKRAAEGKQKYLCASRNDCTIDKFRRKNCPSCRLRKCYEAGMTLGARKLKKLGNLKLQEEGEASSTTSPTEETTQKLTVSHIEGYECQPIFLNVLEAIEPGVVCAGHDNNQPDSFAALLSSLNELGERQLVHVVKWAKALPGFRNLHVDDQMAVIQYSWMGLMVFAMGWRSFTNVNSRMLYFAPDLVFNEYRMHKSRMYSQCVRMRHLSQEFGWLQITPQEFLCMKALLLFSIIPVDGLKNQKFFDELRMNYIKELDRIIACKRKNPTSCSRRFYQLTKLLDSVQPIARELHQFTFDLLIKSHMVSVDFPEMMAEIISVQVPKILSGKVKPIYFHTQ

O=C(O)CCn1c2c(c3ccccc31)C[C@H](NS(=O)(=O)c1ccc(F)cc1)CC2
inactive: [1] | [2] | [3] | [4] | [5] | [6] | [7] | [8] | [9]

CCCCOC(=O)C(C)CC (centres undefined)
not listed: [1] | [6] | [18] | [19]
inactive: all other assays above

Cc1ccc(N)cc1O
inactive: [1] | [3] | [4] | [5] | [13] | [18] | [14] | [15]

CNCC[C@H](Oc1cccc2ccccc12)c1cccs1
inactive: [2] | [19] | [5] | [16] | [9]
active: [3] 26.6 µM | [4] 33.5 µM | [6] 2.37 µM | [13] 29.8 µM | [7] 16.8 µM | [8] 13.3 µM

O=Nc1ccc(NO)cc1
active: [10] 50.5 µM | [6] 14.2 µM
inactive: [19] | [7] | [8] | [14] | [9] | [17]

COC(=O)[C@]1(C)CCC[C@@]2(C)[C@H]1CC=C1C=C(C(C)C)CC[C@@H]12
active: [7] 68.6 µM
not listed: [1] | [10] | [14] | [18]
inactive: all other assays above

Clc1ccc(C(Cn2ccnc2)OCc2ccsc2Cl)c(Cl)c1 (centres undefined)
active: [6] 11.9 µM | [12] 10.6 µM | [7] 23.7 µM | [8] 29.8 µM
inactive: [1] | [2] | [19] | [5] | [14] | [15] | [9] | [17]

CN1[C@@H]2CC[C@H]1CC(OC(=O)C(CO)c1ccccc1)C2 (some centres undefined)
active: [7] 68.5 µM
inactive: [1] | [2] | [19] | [3] | [4] | [13] | [8] | [9] | [17]

CCCCCCCC/C=C\CCCCCCCC(=O)NCc1ccc(O)c(OC)c1
inactive: [1] | [2] | [19] | [4] | [5] | [6] | [13] | [8] | [9] | [17]

CC(O)C#CC(C)O (centres undefined)
active: [3] 53.9 µM | [4] 60.5 µM | [6] 24.1 µM
inactive: [10] | [5] | [13] | [14] | [15] | [9]

Clc1ccc(C(c2ccccc2Cl)C(Cl)Cl)cc1 (centres undefined)
active: [12] 19.3 µM | [7] 48.6 µM
not listed: [1] | [10] | [14] | [18]
inactive: all other assays above

CC(C)(c1cc(Br)c(O)c(Br)c1)c1cc(Br)c(O)c(Br)c1
active: [6] 60.9 µM and 64.9 µM | [7] 68.3 µM and 68.4 µM | [8] 68.4 µM
inactive: [2] | [19] | [3] | [4] | [5] | [15] | [16] | [9]

NCCCC(O)(P(=O)(O)O)P(=O)(O)O
not listed: [10] | [11] | [12] | [14] | [15] | [17] | [18]
inactive: all other assays above

O=C1NC2CCCCN2C12CCN(CCCN1c3ccccc3CCc3ccc(Cl)cc31)CC2 (centres undefined)
active: [3] 26.6 µM | [4] 29.8 µM | [6] 21.1 µM | [12] 23.7 µM | [13] 26.6 µM | [7] 26.6 µM | [8] 26.6 µM | [9] 29.8 µM
inactive: [2] | [19] | [5] | [11] | [14] | [15]

CCCCCCOc1ccc(O)cc1
not listed: [1] | [2] | [4] | [7] | [8] | [12] | [15] | [17]
inactive: all other assays above

CCC1(c2cnc[nH]2)Cc2ccccc2C1
inactive: [2] | [19] | [3] | [4] | [5] | [6] | [13] | [8] | [9]
